Results reported in PubChem BioAssay AID1508600 (Functional Genomics Laboratory (NCATS/FGL), 2020).
About 3,700 (7%) of roughly 53,000 sequences were called active.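 Rule for the calls: active = gene knockdowns whose robust z-score for IL-1 alpha signal is at least 2 or at most -2, so actives lie on both sides; inactive = the rest.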 The full list was thinned out, with actives kept by preference.

Assay: Components of the Cytosolic LPS Sensing Pathway: Gene Identification via Genome-wide siRNA Screen;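 note: robust z of the log signal after scaling to non-targeting control siRNA wells of the plate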
Conditions: RAW264.7 macrophages, IL-1a HTRF, actives lie on both sides, screened at 100 nM (by protocol), cells primed 5 h with Pam3CSK4 first
Summary of the method: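 IL-1a HTRF of supernatants after 24 hour LipidA transfection of Pam3CSK4-primed (5 hours) RAW264.7 cells, 48h post-siRNA transfection (100 nM). Scores: percent of plate negative-control median, then log-based robust z-score.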

Sequence | z-score
GGCCCAACGACAUUUAUGUTT against Pop7 | -1.38 (inactive)
GGUCGUGCAUGACAACUAUTT against Itk | 2.62 (active)
GCUCUGUUGGAAAGGUUUATT against Exosc6 | 0.0305 (inactive)
GUUUGAGUCUGGAGACGUGTT against Commd4 | 0.917 (inactive)
GGAGUCAAAAAAAAUGCAATT against Ribc1 | 1.17 (inactive)
GCCCGCACAAUCGUACUUUTT against Ccl28 | -1.2 (inactive)
CCGUACGAUGAUAAUACCATT against Clec4a3 | 2.29 (active)
GGAGCGAGAAGGUAAAGUCTT against Pibf1 | 1.05 (inactive)
GGGUAAACACCCAUUUAGCTT against Lbx2 | -0.156 (inactive)
GGUAUAUCCCUCACAAAAGTT against Dnah2 | -1.69 (inactive)
GGAUGAAGAGCAUAACAGUTT against Sft2d2 | -0.95 (inactive)
GGACUUCAUGGCUAGUUUCTT against B4galt4 | -0.14 (inactive)
GCCGAUACUUGAGCCAGUUTT against Srd5a1 | 0.477 (inactive)
GGUACUGGAUCAAAGAAACTT against Gm11992 | -1.75 (inactive)
GGAUUUGAACUCAGAUGUUTT against A430057M04Rik | 2.15 (active)
CGUCAAUGAAUUCGACUCUTT against Pnlip | 0.348 (inactive)
GGAGAGAAACUGCGUGUAATT against Sla | 1.46 (inactive)
GGAGUUAUUAACUGAAGAGTT against Cyp2c55 | 0.0702 (inactive)
GGCUACAACCAAAUCUUCATT against Papln | 0.873 (inactive)
GGCCUUCCAUACUACAACUTT against Zfp595 | 2.2 (active)
CGCGAUUCAGCUCAUUCUCTT against Slitrk1 | 0.83 (inactive)
GGAAGAUGGCAAUAAUAACTT against Borcs7 | -2.26 (active)

Sequence | z-score
GGCACAGAUUGUGGUGAAGTT against Ccdc43 | -0.518 (inactive)
GGAGUUUACAGAAAUUAUCTT against Pecam1 | 0.214 (inactive)
GGAAGGACUAUUUUCUUUCTT against Trak1 | 1.5 (inactive)
GGCACAAUUUCUUUGAAUCTT against Ophn1 | 0.885 (inactive)
CCUAGUAGCCGAGAAACAUTT against Olfr1137 | -0.705 (inactive)
GGCUCAAAGUCCUCAGAGCTT against Atp6v1e1 | -2.15 (active)
CCAUCGACUGUUUCAUCCUTT against Olfr987 | -0.915 (inactive)
GGAUGAGUCUUUCUAGUUATT against Nipa1 | -0.337 (inactive)
GCUUCUAAGCUUUAGAGGGTT against Rassf10 | -1 (inactive)
CCUGUCACAGAUGUAUGUGTT against Rnf149 | 0.331 (inactive)
GGCAGUUUGACAACUUUAATT against Fibp | -0.653 (inactive)
GGAGCAGUUGUGUUUAACATT against Psg17 | 0.596 (inactive)
GCUGUGGUACAACCACAUUTT against Lrrc8a | -0.244 (inactive)
GCACUGAAGCCUAGCUGUUTT against BC051142 | 1.41 (inactive)
GGACAAGUAUGAAUGUCUATT against Ptk2b | 1.25 (inactive)
GGGAAAAUUUCCUCUGACUTT against Chia1 | -2.03 (active)
GGAGUUCGCACAGAAAUUCTT against Dhdh | -0.619 (inactive)
GCACAAUUGGAAUUGUACATT against Ubqln2 | -2.18 (active)
GGACGAUUCUUUUAUUUGATT against Fam78b | -1.22 (inactive)
GGUUCAAAAGUCGAGCGAATT against Nudt9 | -0.137 (inactive)
GGAAUCCUUGGACCUGAGGTT against Tnni3 | -2.11 (active)
GGAGAACCCUUAUGUGACATT against Pik3ca | -1.91 (inactive)

Sequence | z-score
GGGCCUCCAUCCUACUAUGTT against Grina | 1.65 (inactive)
GACAGUGCACGAUCUGAUUTT against Pfn3 | 0.274 (inactive)
GGCUUUAGGAAGAUCCUUGTT against Ilf2 | -0.538 (inactive)
GAUUAGCAUCCAUGAACACTT against Tcl1b2 | 2.16 (active)
GCUGUUGGUCUGAUAGCUUTT against Hadhb | 0.378 (inactive)
GGAAAAACGUGGUGAACUATT against Zeb2 | 0.7 (inactive)
GGACAGUUCUUACUUUACATT against Drd2 | 1.18 (inactive)
GGAAUUCCAAGUCAUUAUUTT against B230340J04Rik | 0.664 (inactive)
GGCACUCAACACCUGUAUATT against Olfr640 | -1.34 (inactive)
GCUGUGUCACUACUUCGAUTT against Rpp40 | 1.32 (inactive)
GGAGAAACUGGCUUUCUCUTT against Zp3 | 0.918 (inactive)
GGAAGAAUCUGAUUCGUAATT against Snapc5 | -1.28 (inactive)
GGAAUUCAUCUUACAUUCCTT against Acox3 | 2.42 (active)
CCGUAUAAACAUUUAUGAGTT against Bmp4 | -0.295 (inactive)
GGGAUACUCCAAGUUCCAUTT against Muc4 | 2.85 (active)
GGCCUGGAUGGAAAUUUGCTT against Fabp4 | -0.851 (inactive)
GGGCAAUCUGCUAUUCUCUTT against Pheta2 | 0.18 (inactive)
GGAAGUAGGAUGAUGUUGGTT against Hmga1 | -2.08 (active)
GGCCUUGCACUUCAGUUUCTT against Mfsd4b1 | -0.436 (inactive)
GCAGGUUCAUACGAUCCAGTT against Plekha3 | -0.7 (inactive)
GGAGAUCCAGGCAAUUUUUTT against Pink1 | 0.779 (inactive)
GCUCAGAAGUCCAAGAUACTT against Casp12 | -1.86 (inactive)

Sequence | z-score
GGAAGAAUUUGACAACCGCTT against Mrps18c | 0.583 (inactive)
GGGCAGUGAAAUCCUGUCUTT against Trim16 | -2.81 (active)
GGAAAAUCAACAGCAUCAATT against Olfr661 | -0.642 (inactive)
GGAGGAUGGAGUCAUAUAUTT against Gm773 | -0.41 (inactive)
CCUGGAACUUGUUGGAAGCTT against Igsf3 | 0.799 (inactive)
GGAUUUCAAAAACCACGUGTT against Snx1 | 1.14 (inactive)
GCCUAAGCCCUUAAAGCGUTT against Lrrc41 | 0.643 (inactive)
GGUUUAAGCUUUUUGUGGATT against D130079A08Rik | 0.0133 (inactive)
GGAGUACAUGACCACAGAUTT against Lncpint | -2.06 (active)
GCGACAAAGCUCGUUAUGATT against Hmgb2 | -2.3 (active)
GGACUAGAAGAUCUACACUTT against Olfr67 | -0.921 (inactive)
GGCUUUACUUCUUGCUGUGTT against Olfr1412 | -0.918 (inactive)
CCAAGAUCGAUCAUUUUGGTT against Gm527 | -0.794 (inactive)
GGAAAGCUUUCUUCACCUGTT against Olfr206 | -1.73 (inactive)
GUCAAAGAGUUUCAGCAUCTT against Foxl1 | 0.664 (inactive)
GGCUAUGGAACAAAGUACUTT against Sostdc1 | 0.838 (inactive)
GCUAUAAGGCUUAAUAGGGTT against Dleu7 | 1.97 (inactive)
GGUAGUCAAGUCGAAAGUATT against Ccdc18 | -2.19 (active)
GGUGUUUGAUAGGUAUCUUTT against Ptpa | -1.12 (inactive)
GGUUAUCCGUGGUAACCAUTT against Taok3 | 0.78 (inactive)
GACUAACCAGAUGAAAGUCTT against Vmn1r11 | -0.66 (inactive)
GCAUUAAUUGCUUCUCUUATT against Nup155 | -2.35 (active)

Sequence | z-score
GCACAGUGUAACUUAGGGCTT against Cenpb | -0.525 (inactive)
GGGUGUUGUGUCCUCUCAATT against Gckr | 0.0744 (inactive)
GGACAGCUUCAUCAAGCCUTT against Cep89 | -0.628 (inactive)
CCAUAUUUUACCCAAAAGCTT against Prune1 | -1.04 (inactive)
GGUGUCCUCUUUGUUCAUGTT against Sgce | 2.94 (active)
GGAUUUCAAAGUGCUUUGCTT against Kifap3 | 3.44 (active)
GGUUUUUGAUGAUUGCUUUTT against Slc49a4 | 0.221 (inactive)
GGACAGUGCCACUUAAACCTT against Tbxa2r | -1 (inactive)
GGAAGCAGAAUUGUAAAGATT against Hrk | -1.09 (inactive)
GGAAACGUAUGAACAAUAATT against Sema4f | 0.896 (inactive)
GGAUCAUCUCUUUGGGCUGTT against Tmem37 | 0.127 (inactive)
GGCCCAACCUUGGAUCUUUTT against Nudt22 | 0.751 (inactive)
GGUUCUCCAAACUCUGCCATT against Arhgap1 | 2.29 (active)
GCAACAAAUUUGAAUCAGATT against Chic2 | -0.185 (inactive)
GGUCCACCUCAACAAGCUATT against Zfp536 | 2.57 (active)
GGUUCUAUCUACCUACAGGTT against Igfn1 | 1.78 (inactive)
GGUUCUUCGAAGCAAUAGCTT against Sphkap | -0.973 (inactive)
GCAUAUUGUGCGACUUUUCTT against Utp15 | -2.16 (active)
CGUAAUCUUCAUCUUAGUATT against Olfr613 | 0.601 (inactive)
CAUUGUCAUUCUAGUUGCATT against Olfr1251 | 0.64 (inactive)
